About 83,000 compounds went through this panel and 20% of them were active in at least one assay; those are over-represented in the sample as a whole.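 Interpretation: 100, growth as untreated; towards 0, rising growth inhibition; 0, no net growth; 0 to -100, cell death. Compounds scoring below 10 were considered active.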 Calls of active or inactive are those of the source.

Here are results for 37 compounds from PubChem BioAssay (NCI).

The subject of the assay is SF-539 CNS. Kind of assay: NCI-60 one-dose screen, 48 h (100 = growth as untreated, 0 = no growth, -100 = all killed). To be noted: 10 µM unless noted.
`O=C(Nc1cccc2ccccc12)c1cc2ccccc2cc1O`: the growth was 17.7% (inactive).
For `COc1cc2c(O)n(CCCN3CCOCC3)c3c4cnc5cccc(c(=O)c3c2cc1OC)c54`, the growth was 24.5% (inactive).
The figure for `C#CCNC(=O)CC[C@@H](C)[C@H]1CC[C@H]2[C@@H]3CC[C@@H]4CC(=O)CC[C@]4(C)[C@H]3CC[C@]12C` is -82.6% [100 µM] (active); for `COc1ccc(NC(=O)Nc2ccc(-c3cccnc3)cc2N2CCC(CO)CC2)cc1` it is 15.1% (inactive).
The figure for `CC1(C(=O)O)CCC(N)(C(=O)O)C1(C)C` (configuration not stated) is 108% (inactive).
As for `COc1ncc(-c2ccc3nccc(C#CCCCCC(=O)NO)c3c2)cc1NS(=O)(=O)c1ccc(F)cc1F`, the growth was -45.7% (active).
As for `O=C(O)CC1CCCCC1c1ccccc1` (configuration not stated), the growth was 91.9% (inactive).
For the compound `CC(C)=CC/C=C(/C)[C@H]1CC[C@]2(C)[C@@H]1CC[C@@H]1[C@@]3(C)CCC(=O)NC(C)(C)[C@@H]3CC[C@]12C`, the growth was -92.2% [100 µM] (active).
Next, `Cc1nc(Cl)c2c(n1)N(C)c1ccc(Cl)cc1C(C)C2` (configuration not stated): 96.5% (inactive); `Cc1ccc(N)c(O)c1`: 99.1% (inactive); `Nc1ccc(Cl)c([N+](=O)[O-])c1`: 101% (inactive).
The figure for `O=[N+]([O-])c1cccc(N=NNc2cccc([N+](=O)[O-])c2)c1` is 97.6% (inactive).
Next, `C=C(C)[C@@H]1CC[C@]2(C)[C@H](CC[C@@H]3[C@@H]([C@@](C)(O)CCC=C(C)C)CC[C@]32C)[C@@]1(C)CCC(=O)N1CCN(C)CC1`: -94% [100 µM] (active); `Cn1cc(-c2noc(C(=O)c3cn(C)c4ncc(Br)cc34)n2)c2ccccc21`: 87.1% (inactive).
`COc1cc(NCc2ccccc2O)c2ncccc2c1`: the growth is 86% (inactive).
As to `Cc1ccc(C2=C/C(=C/c3ccc(Br)cc3)C(=O)N2CCc2ccc(S(N)(=O)=O)cc2)cc1`, the growth is 97.4% (inactive).
The figure for `Nc1nc(Nc2ccccc2)c2ncn(Cc3ccc4c(c3)OCO4)c2n1` is 46% (inactive); for `O=C(CCCSc1nc(-c2ccccc2)cc(-c2ccccc2)n1)NO` it is 6.64% (active); for `FC(F)(F)c1ccc2c(c1)Sc1ccccc1N2` it is 97.8% (inactive).
As for `O=C1NC(=O)C(Cc2ccccc2)(Cc2ccccc2)N1`, the growth is 102% (inactive).
Take `C=C(C)[C@@H]1CC[C@]2(C(=O)N3CCN(C)CC3)CC[C@]3(C)[C@H](CC[C@@H]4[C@@]5(C)C/C(=C/c6ccncc6)[C@H](O)C(C)(C)[C@@H]5CC[C@]43C)[C@@H]12`: the growth was -72% [100 µM] (active).
Regarding `C[C@@H](NC(=O)[C@@H](CC(=O)N1CCC(N2CCCCC2)CC1)N1C(=O)[C@@H](N2C(=O)OC[C@@H]2c2ccccc2)[C@H]1/C=C/c1cccc(Cl)c1)c1ccccc1`, the growth was 75.7% (inactive).
Next, `N#C/C(=C(/O)CCCO)c1nc2ccccc2c(=O)[nH]1`: 97.2% (inactive); `Cn1cc(-c2nnc(-c3cn(C)c4ncc(Br)cc34)s2)c2cc(Br)ccc21`: 81.5% (inactive).
The figure for `CC1(C)CC[C@]2(C(=O)OC(=O)[C@]34CCC(C)(C)C[C@@H]3C3=CC[C@@H]5[C@@]6(C)CCC(=O)C(C)(C)[C@@H]6CC[C@@]5(C)[C@]3(C)CC4)CC[C@]3(C)C(=CC[C@@H]4[C@@]5(C)CCC(=O)C(C)(C)[C@@H]5CC[C@]43C)[C@H]2C1` is 61.6% [100 µM] (inactive); for `Cn1cc(-c2noc(-c3cn(C)c4ncc(Br)cc34)n2)c2cc(Cl)ccc21` it is 48.9% (inactive).
Next, `CCc1cccc(Cl)c1`: 104% (inactive); `c1cc2ccc3cc2cc1CNCCN1CCNCc2ccc4ccc(cc4c2)CNCCN(CCNC3)CCNCc2ccc3ccc(cc3c2)CNCC1`: -41% (active); `COc1ccc(-c2cc(-c3ccccc3)nc(NCCNc3ccnc4cc(Cl)ccc34)n2)cc1`: -81.7% (active).
On to `O=C(N/N=C\c1cc(Cl)ccc1O)N/N=C/c1cc(Cl)ccc1O`, for which the growth is 39.3% (inactive).
Next, `O=C1Nc2ccccc2/C1=C/C(=O)c1ccc(N2CCCCC2)cc1`: 79.3% (inactive); `O=c1c2c3c(sc2n2cnnc2n1Cc1ccccc1)CCCC3`: 93.5% (inactive).
Take `Cn1c(=O)c(C#N)c(-c2ccco2)n2c(S(=O)(=O)Cc3ccccc3)nnc12`: the growth was 101% (inactive).
For `CCCCCn1sc(=O)n(Cc2ccc(CNC(=O)OCc3ccc4cccc(O)c4n3)cc2)c1=O`, the growth was -69.6% (active).
On to `O=C(N/N=C/c1ccc([N+](=O)[O-])cc1)c1ccc(Br)o1`, for which the growth is 97.8% (inactive).
The figure for `C=C(C)[C@@H]1CC[C@]2(COCCC#N)CC[C@]3(C)[C@H](CC[C@@H]4[C@@](C)(CCCNCCC#N)[C@H](C(=C)C)CC[C@]43C)[C@@H]12` is -20% [100 µM] (active).
The figure for `C=C(C)[C@@H]1CC[C@]2(C(=O)OC)CC[C@]3(C)[C@H](CC[C@@H]4[C@@]5(C)CC/C(=N\OCCC(=NCCC#N)NOCCC#N)C(C)(C)[C@@H]5CC[C@]43C)[C@@H]12` is -2.29% [100 µM] (active).
